According to the supplement of paper PMC10849652:
About 8,800 targets were measured; listed, in parts, are those with a hit and a random draw of the rest. About 0.5% of all pairs of compound and target were hits.

compound: C[C@@H](Oc1cc(-c2cnn(C3CCNCC3)c2)cnc1N)c1c(Cl)ccc(F)c1Cl [crizotinib]; assay: log2 fold change, soluble protein after heating vs DMSO (PISA); higher = thermal stabilisation; K562 lysate, 10 uM; active = over 0.2 and 3.5 SD of the protein, either way, in both replicates (recomputed)
Procedure, shortened: (§1)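 A 30 min treatment with 10 μM compound was applied to crude K562 extract at 1 mg/mL protein in PBS pH 7.4 with 1 mM MgCl2. Heating for 3 min spanned 48°C-58°C, after which aliquots were pooled, adjusted to 0.5% NP-40 at 4°C and spun at 21,000xg for 90 min. TMTpro 16plex LC-MS/MS of the supernatant, with channel sums equalised, gave values recorded as log-two fold change in thermal stability against solvent controls, from duplicates.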

Chain of UniProt Q96JB5 (Q96JB5 whole entry, looked up): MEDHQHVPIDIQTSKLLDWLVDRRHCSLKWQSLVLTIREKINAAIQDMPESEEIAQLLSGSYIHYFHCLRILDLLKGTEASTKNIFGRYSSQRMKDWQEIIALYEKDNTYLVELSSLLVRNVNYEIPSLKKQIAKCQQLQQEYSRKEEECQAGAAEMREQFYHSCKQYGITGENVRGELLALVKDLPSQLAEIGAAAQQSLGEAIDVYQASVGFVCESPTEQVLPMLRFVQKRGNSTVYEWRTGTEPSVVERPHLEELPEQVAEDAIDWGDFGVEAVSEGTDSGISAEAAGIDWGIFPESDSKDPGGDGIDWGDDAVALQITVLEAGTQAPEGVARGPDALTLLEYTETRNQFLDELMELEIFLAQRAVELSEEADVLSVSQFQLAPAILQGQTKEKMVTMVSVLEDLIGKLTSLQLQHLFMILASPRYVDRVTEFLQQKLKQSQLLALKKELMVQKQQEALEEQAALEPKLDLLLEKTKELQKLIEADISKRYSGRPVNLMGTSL
Chain of UniProt Q9HD20 (Q9HD20 whole entry, looked up): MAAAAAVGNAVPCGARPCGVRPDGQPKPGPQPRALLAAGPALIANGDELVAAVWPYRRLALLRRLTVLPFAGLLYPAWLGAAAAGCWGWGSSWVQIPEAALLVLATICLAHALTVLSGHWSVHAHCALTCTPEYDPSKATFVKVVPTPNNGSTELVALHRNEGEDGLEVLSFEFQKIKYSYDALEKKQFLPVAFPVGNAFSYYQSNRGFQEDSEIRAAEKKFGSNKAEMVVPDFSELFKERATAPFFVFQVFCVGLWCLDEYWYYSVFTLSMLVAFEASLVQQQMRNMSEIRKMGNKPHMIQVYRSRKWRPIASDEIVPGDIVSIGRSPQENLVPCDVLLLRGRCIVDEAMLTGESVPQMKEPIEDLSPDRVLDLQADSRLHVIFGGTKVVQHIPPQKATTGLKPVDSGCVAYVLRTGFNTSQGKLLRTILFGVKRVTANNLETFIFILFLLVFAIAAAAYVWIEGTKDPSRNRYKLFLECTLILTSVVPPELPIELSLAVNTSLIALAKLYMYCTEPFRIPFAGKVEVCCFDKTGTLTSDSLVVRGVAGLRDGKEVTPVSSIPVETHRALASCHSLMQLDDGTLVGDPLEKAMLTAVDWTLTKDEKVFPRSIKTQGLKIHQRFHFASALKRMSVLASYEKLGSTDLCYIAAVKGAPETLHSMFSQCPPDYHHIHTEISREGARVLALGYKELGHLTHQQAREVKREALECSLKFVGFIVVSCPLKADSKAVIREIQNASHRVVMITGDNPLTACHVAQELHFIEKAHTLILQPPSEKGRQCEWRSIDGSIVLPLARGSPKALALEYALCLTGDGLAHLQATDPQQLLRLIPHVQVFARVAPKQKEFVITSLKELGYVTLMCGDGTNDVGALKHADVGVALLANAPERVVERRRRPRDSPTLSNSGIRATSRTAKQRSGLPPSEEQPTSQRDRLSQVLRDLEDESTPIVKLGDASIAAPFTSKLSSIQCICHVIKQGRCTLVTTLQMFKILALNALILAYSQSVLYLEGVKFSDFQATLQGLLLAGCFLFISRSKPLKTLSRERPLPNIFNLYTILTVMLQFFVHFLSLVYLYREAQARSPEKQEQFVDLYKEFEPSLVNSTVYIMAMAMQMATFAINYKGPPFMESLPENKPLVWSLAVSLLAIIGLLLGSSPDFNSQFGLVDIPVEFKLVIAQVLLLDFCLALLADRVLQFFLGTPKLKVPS
Chain of UniProt P04632 (P04632 whole entry, looked up): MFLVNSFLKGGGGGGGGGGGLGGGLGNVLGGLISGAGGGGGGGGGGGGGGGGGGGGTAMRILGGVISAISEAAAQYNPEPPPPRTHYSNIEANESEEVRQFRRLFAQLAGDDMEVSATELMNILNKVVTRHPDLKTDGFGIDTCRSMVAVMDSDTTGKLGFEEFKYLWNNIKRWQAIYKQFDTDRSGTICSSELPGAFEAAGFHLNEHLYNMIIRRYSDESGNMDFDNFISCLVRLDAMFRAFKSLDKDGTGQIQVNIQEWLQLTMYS
Chain of UniProt Q9Y4P1 (Q9Y4P1 whole entry, looked up): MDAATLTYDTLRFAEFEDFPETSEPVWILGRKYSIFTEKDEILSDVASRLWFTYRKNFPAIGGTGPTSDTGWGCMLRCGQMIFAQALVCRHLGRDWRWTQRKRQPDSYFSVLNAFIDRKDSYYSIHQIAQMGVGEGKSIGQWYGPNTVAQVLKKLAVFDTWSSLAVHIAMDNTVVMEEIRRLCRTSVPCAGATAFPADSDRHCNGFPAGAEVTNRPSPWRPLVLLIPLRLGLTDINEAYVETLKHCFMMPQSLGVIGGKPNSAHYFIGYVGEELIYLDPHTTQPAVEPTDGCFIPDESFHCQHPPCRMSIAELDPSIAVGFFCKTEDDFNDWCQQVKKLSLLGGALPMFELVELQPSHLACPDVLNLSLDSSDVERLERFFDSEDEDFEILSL
Chain of UniProt P98196 (P98196 whole entry, looked up): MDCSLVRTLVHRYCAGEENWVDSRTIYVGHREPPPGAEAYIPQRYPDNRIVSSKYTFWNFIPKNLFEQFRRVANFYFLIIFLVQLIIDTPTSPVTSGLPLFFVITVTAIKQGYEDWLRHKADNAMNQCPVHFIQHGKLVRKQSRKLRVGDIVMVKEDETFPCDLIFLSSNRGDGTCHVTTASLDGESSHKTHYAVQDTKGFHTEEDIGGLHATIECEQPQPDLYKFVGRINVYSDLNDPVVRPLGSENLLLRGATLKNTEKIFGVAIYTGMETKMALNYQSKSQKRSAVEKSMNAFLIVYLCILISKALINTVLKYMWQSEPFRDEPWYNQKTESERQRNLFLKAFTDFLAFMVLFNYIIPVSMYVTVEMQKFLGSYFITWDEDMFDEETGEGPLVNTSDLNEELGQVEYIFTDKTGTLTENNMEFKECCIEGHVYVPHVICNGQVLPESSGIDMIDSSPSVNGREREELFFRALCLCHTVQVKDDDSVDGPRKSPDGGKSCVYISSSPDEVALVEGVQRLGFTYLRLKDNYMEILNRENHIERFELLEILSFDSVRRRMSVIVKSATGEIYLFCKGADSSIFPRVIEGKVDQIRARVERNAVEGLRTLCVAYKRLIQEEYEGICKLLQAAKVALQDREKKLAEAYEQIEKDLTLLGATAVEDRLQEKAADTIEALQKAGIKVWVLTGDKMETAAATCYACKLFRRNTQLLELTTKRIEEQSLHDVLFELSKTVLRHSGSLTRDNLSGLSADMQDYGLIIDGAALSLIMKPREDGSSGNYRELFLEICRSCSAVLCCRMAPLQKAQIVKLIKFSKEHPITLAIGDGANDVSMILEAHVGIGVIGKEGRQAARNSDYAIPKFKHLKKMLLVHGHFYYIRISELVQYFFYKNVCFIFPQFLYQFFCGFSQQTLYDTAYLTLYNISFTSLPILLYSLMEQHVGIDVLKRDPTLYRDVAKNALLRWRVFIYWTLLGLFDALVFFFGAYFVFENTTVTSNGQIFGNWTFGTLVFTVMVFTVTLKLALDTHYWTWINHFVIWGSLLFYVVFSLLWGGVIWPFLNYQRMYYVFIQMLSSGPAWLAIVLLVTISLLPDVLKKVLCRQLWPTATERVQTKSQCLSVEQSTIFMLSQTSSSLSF
Chain of UniProt P06493 (P06493 whole entry, looked up): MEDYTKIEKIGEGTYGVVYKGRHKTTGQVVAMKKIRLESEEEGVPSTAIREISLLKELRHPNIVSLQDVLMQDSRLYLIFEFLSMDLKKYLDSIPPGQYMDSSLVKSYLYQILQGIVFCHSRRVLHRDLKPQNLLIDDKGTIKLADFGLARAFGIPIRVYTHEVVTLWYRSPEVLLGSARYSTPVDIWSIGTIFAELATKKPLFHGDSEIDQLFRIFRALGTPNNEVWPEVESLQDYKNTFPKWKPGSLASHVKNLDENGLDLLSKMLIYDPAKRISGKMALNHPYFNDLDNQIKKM
Chain of UniProt O95260 (O95260 whole entry, looked up): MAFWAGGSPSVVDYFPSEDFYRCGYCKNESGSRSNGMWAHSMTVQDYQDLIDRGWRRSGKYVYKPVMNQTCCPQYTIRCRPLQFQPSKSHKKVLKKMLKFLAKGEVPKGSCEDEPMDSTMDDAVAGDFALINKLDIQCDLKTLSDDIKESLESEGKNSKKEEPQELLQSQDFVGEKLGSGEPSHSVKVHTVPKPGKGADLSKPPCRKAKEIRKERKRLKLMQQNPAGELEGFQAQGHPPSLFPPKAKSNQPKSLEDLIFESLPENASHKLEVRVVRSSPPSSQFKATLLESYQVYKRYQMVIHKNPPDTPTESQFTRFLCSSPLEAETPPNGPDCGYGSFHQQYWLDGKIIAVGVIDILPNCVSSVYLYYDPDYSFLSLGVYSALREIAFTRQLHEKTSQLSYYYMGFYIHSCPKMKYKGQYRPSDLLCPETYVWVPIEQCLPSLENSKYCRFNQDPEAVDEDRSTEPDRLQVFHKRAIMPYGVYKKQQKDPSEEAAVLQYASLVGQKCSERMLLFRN
Chain of UniProt Q14012 (Q14012 whole entry, looked up): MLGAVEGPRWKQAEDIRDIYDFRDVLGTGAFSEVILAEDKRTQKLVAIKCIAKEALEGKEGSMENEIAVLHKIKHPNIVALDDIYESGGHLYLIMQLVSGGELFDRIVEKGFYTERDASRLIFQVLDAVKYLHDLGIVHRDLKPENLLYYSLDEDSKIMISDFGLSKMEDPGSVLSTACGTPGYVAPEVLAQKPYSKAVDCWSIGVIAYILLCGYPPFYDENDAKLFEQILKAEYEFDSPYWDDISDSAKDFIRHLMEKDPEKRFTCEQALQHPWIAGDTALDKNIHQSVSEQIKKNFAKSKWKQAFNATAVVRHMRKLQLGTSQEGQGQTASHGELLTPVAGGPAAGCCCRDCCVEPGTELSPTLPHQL
Chain of UniProt Q9BV29 (Q9BV29 whole entry, looked up): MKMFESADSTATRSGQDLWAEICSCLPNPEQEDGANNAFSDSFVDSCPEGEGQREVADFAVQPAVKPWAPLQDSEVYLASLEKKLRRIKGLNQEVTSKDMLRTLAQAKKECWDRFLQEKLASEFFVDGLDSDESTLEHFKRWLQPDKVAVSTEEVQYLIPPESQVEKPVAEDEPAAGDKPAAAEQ

Target | log2 fold change
CCAR2 (UniProt Q8N163) | -0.067 (inactive)
CDK1 (UniProt P06493) | -0.041 (inactive)
ATE1 isoform 2 (UniProt O95260) | 0.024 (inactive)
CCDC22 (UniProt O60826) | -0.036 (inactive)
ATXN2 (UniProt F8WB05) | -0.023 (inactive)
CHAF1A (UniProt Q13111) | 0.012 (inactive)
C2CD5 isoform 3 (UniProt Q86YS7) | -0.028 (inactive)
CARNMT1 (UniProt Q8N4J0) | -0.131 (inactive)
CCNC (UniProt P24863) | -0.037 (inactive)
BCR (UniProt P11274) | 0.034 (inactive)
CDC16 (UniProt Q13042) | 0.009 (inactive)
CHCHD4 isoform 2 (UniProt Q8N4Q1) | -0.085 (inactive)
BTAF1 (UniProt O14981) | -0.041 (inactive)
CEP120 (UniProt Q8N960) | -0.034 (inactive)
CHD4 isoform 2 (UniProt Q14839) | -0.007 (inactive)
ATP11A (UniProt P98196) | -0.005 (inactive)
BRD3 (UniProt Q15059) | -0.022 (inactive)
ATG4B (UniProt Q9Y4P1) | -0.087 (inactive)
BORCS5 (UniProt Q969J3) | -0.002 (inactive)
CCPG1 isoform 5 (UniProt Q9ULG6) | 0.006 (inactive)

Target | log2 fold change
ATP13A1 (UniProt Q9HD20) | 0.123 (inactive)
BUB1B isoform 3 (UniProt O60566) | -0.059 (inactive)
CDK5 (UniProt Q00535) | -0.031 (inactive)
CDAN1 (UniProt Q8IWY9) | -0.038 (inactive)
CCNB1 (UniProt P14635) | -0.024 (inactive)
CDC7 (UniProt O00311) | -0.024 (inactive)
CCDC186 (UniProt Q7Z3E2) | 0.006 (inactive)
ATG13 isoform 2 (UniProt O75143) | -0.022 (inactive)
CCDC32 isoform 2 (UniProt Q9BV29) | -0.021 (inactive)
CAPNS1 (UniProt P04632) | 0.047 (inactive)
CDK5RAP3 isoform 4 (UniProt Q96JB5) | -0.054 (inactive)
CAMK1 (UniProt Q14012) | -0.078 (inactive)
CDS2 (UniProt O95674) | 0.031 (inactive)
CALB2 (UniProt P22676) | 0.01 (inactive)
BCKDK (UniProt O14874) | 0.096 (inactive)
CARS isoform 3 (UniProt P49589) | 0.019 (inactive)
CCNK isoform 4 (UniProt O75909) | -0.008 (inactive)
CARD11 (UniProt Q9BXL7) | -0.018 (inactive)
CANX isoform 2 (UniProt P27824) | -0.002 (inactive)
BNIP1 (UniProt Q12981) | -0.062 (inactive)

compound: C[C@H](C1=CC=C(C=C1)C(=O)NC2=C3C=CNC3=NC=C2)N; assay: as above
Procedure, shortened: as §1

Target | log2 fold change
CCAR2 (UniProt Q8N163) | -0.009 (inactive)
CDK1 (UniProt P06493) | -0.018 (inactive)
ATE1 isoform 2 (UniProt O95260) | -0.089 (inactive)
CCDC22 (UniProt O60826) | -0.014 (inactive)
ATXN2 (UniProt F8WB05) | 0.087 (inactive)
CHAF1A (UniProt Q13111) | -0.054 (inactive)
C2CD5 isoform 3 (UniProt Q86YS7) | -0.26 (active)
CARNMT1 (UniProt Q8N4J0) | -0.354 (active)
CCNC (UniProt P24863) | 0.075 (inactive)
BCR (UniProt P11274) | -0.064 (inactive)
CDC16 (UniProt Q13042) | 0.047 (inactive)
CHCHD4 isoform 2 (UniProt Q8N4Q1) | -0.316 (inactive)
BTAF1 (UniProt O14981) | -0.137 (inactive)
CEP120 (UniProt Q8N960) | -0.105 (inactive)
CHD4 isoform 2 (UniProt Q14839) | -0.05 (inactive)
ATP11A (UniProt P98196) | -0.108 (inactive)
BRD3 (UniProt Q15059) | -0.333 (active)
ATG4B (UniProt Q9Y4P1) | 0.114 (inactive)
BORCS5 (UniProt Q969J3) | 0.037 (inactive)
CCPG1 isoform 5 (UniProt Q9ULG6) | -0.036 (inactive)

Target | log2 fold change
ATP13A1 (UniProt Q9HD20) | 0.047 (inactive)
BUB1B isoform 3 (UniProt O60566) | 0.007 (inactive)
CDK5 (UniProt Q00535) | -0.024 (inactive)
CDAN1 (UniProt Q8IWY9) | 0 (inactive)
CCNB1 (UniProt P14635) | -0.019 (inactive)
CDC7 (UniProt O00311) | -0.335 (active)
CCDC186 (UniProt Q7Z3E2) | 0.295 (active)
ATG13 isoform 2 (UniProt O75143) | -0.271 (active)
CCDC32 isoform 2 (UniProt Q9BV29) | -0.195 (inactive)
CAPNS1 (UniProt P04632) | -0.21 (inactive)
CDK5RAP3 isoform 4 (UniProt Q96JB5) | -0.231 (active)
CAMK1 (UniProt Q14012) | -0.145 (inactive)
CDS2 (UniProt O95674) | -0.029 (inactive)
CALB2 (UniProt P22676) | -0.041 (inactive)
BCKDK (UniProt O14874) | -0.038 (inactive)
CARS isoform 3 (UniProt P49589) | 0.003 (inactive)
CCNK isoform 4 (UniProt O75909) | -0.213 (active)
CARD11 (UniProt Q9BXL7) | -0.025 (inactive)
CANX isoform 2 (UniProt P27824) | -0.037 (inactive)
BNIP1 (UniProt Q12981) | 0.273 (inactive)
